Results filed as inconclusive are left out. Where a call stands in place of a potency, no number is given. Values without a mark were called inactive. Active and inactive are the calls of the source. The call rests on the fitted dose curve; in most records, active means well fitted curve in the direction sought with a large enough effect; inconclusive means small, poorly fitted or top-dose-only effect, or another doubt; inactive means no such curve, though single readings can be large; an effect the other way counts as inactive or inconclusive.
Experiments:
[1] = qHTS to identify inhibitors of the type 1 interferon - major histocompatibility complex class I in skeletal muscle: primary screen against the NCATS Pharmaceutical Collection (AID 1347407);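 further: luminescence of HiBiT knocked into endogenous HLA-B as interferon-induced MHC class I level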
Outline: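 A qHTS format is used: 8-point, 1:5 compound series with 46 uM top final concentration, applied alongside 4 ng/ml IFN-beta to HLA-B*08:01-HiBiT knock-in myoblasts. Luminescence is measured after 24 h treatment.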

[2] = biological target: Protein phosphatase 1D (Homo sapiens) (UniProt O15297); experiment: RapidFire Mass Spectrometry qHTS Assay for Modulators of WT P53-Induced Phosphatase 1 (WIP1) (AID 1347424); further: series mostly up to about 63 µM
Sequence of Protein phosphatase 1D (Homo sapiens) (O15297 whole entry, looked up): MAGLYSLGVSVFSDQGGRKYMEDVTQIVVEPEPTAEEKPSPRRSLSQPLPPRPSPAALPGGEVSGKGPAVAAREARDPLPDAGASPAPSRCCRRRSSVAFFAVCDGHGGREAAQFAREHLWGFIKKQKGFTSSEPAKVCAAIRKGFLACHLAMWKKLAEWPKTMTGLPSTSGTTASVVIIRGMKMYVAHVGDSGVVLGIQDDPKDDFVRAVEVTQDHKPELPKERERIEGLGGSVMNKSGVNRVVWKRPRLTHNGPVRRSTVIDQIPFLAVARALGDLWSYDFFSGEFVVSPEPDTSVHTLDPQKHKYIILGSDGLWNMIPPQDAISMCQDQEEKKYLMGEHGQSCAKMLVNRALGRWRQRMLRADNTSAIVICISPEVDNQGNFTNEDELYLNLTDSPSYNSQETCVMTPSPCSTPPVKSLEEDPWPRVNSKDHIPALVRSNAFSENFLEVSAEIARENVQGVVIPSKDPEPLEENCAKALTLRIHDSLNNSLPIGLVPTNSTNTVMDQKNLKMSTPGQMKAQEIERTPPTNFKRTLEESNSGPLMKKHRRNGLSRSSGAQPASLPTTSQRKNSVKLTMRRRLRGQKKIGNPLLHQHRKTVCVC
Outline: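 RapidFire MS readout of dephosphorylated VEPPL-S-QETFS product, with 1 uM isotope-labelled peptide standard. Reaction: 10 nM WIP1, 2 uM phosphopeptide substrate, 5 min, room temperature, after 1 h compound preincubation; stopped with 0.5% formic acid.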

[3] = biological target: Protein phosphatase 1D (Homo sapiens) (UniProt O15297); experiment: Rhodamine-PBP qHTS Assay for Modulators of WT P53-Induced Phosphatase 1 (WIP1) (AID 1347425)
Outline: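 Steps: enzyme with Rh-PBP sensor and compounds, room-temperature incubation of 1 hr, baseline read, addition of VEPPL-pS-QETFS (10 uM final), kinetic fluorescence reads at 525/598 nm. Activity equals final minus baseline signal.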

[4] = Primary qHTS for inhibitors of La Crosse Virus (LACV) - induced cell death in SH-SY5Y cells (AID 1508616);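 further: top concentration of the series differs between compounds; higher means more rescue of cells from virus-induced death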
Outline: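 SH-SY5Y, 6000 cells/well; cpd via pin tool in DMSO; LACV 0.01 MOI; 6 d 37C 5% CO2; ATPLite, 5 min RT; luminescence normalized to ±virus DMSO controls.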

[5] = biological target: Calcium and integrin-binding protein 1 (Homo sapiens) (UniProt Q99828); experiment: Primary qHTS for Identification of Calcium Integrin Binding Protein 1 (CIB1) Competitor (AID 1508620); further: potency means the concentration at half of the fitted maximal effect
Sequence of Calcium and integrin-binding protein 1 (Homo sapiens) (Q99828 whole entry, looked up): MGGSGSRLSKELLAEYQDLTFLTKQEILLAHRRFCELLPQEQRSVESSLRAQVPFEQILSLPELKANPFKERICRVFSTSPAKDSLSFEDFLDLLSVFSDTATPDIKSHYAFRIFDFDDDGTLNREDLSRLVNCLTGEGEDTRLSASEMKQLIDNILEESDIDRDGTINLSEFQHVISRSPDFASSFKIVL
Outline: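 Fluorescence polarization competition: GST-tagged CIB1 (1 uM final) preincubated with compound 15 min at room temperature, then FITC-labelled alphaIIb peptide (100 nM final) added. After 15 min at room temperature, polarization read at Ex 480/Em 540.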

[6] = biological target: Calcium and integrin-binding protein 1 (Homo sapiens) (UniProt Q99828); experiment: Confirmatory qHTS for Identification of Calcium Integrin Binding Protein 1 (CIB1) Competitor (AID 1508617); further: potency means the concentration at half of the fitted maximal effect; nearly all actives have a fitted effect of over 65% in size
Outline: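 Binding competition between test compounds and fluorescent alphaIIb peptide for 1 uM CIB1-GST is monitored by FP at 480/540 nm. Final compound range is up to 114 uM; unlabeled peptide serves as reference competitor.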

SMILES	Potency [1]	Potency [2]	outcome [3]	outcome [4]	Potency [5]	Potency [6]
CC(=O)OC[C@H]1O[C@@H](OC(C)=O)[C@H](OC(C)=O)[C@@H]1OC(C)=O	inactive	inactive	inactive	inactive	inactive	–
CCOc1c(N2CCOCC2)cnn(C)c1=O	inactive	inactive	inactive	inactive	inactive	–
CC(C)(Oc1ccc(Cl)cc1)C(=O)OCCCOC(=O)C(C)(C)Oc1ccc(Cl)cc1	inactive	inactive	inactive	inactive	inactive	–
CCCc1ccc(OCC(=O)N2CCN(C(=O)COc3ccc(CCC)cc3OC)CC2)c(OC)c1	inactive	inactive	inactive	inactive	inactive	–
Nc1cc(C(F)(F)F)ccc1S	inactive	inactive	inactive	inactive	28.2 µM (active)	22.4 µM (active)
O=C(O)C(=O)Nc1cccc(-c2nn[nH]n2)c1	inactive	inactive	inactive	inactive	inactive	–
COc1ccc(CCC(C)=O)cc1	inactive	inactive	inactive	inactive	inactive	–
Cc1cc(C(C)(C)C)c(O)c(C(C)(C)C)c1	inactive	inactive	inactive	inactive	inactive	–
Cc1cccc(OCC(O)CNC(C)(C)C)c1C (stereo unspecified)	inactive	inactive	inactive	inactive	inactive	–
Cc1cccc(C)c1NC(=O)c1ccc(N)cc1	inactive	inactive	inactive	inactive	inactive	–
OC(CCCN1CCCCC1)(c1ccccc1)c1ccccc1	inactive	inactive	inactive	inactive	inactive	–
O=C(C1CCCCC1)N1CC(=O)N2CCCc3ccccc3C2C1 (stereo unspecified)	inactive	inactive	inactive	inactive	inactive	–
CCO[C@H](Cc1ccc(OCCc2ccc(OS(C)(=O)=O)cc2)cc1)C(=O)O	inactive	inactive	inactive	inactive	inactive	–
CCN1CCCC1CN (stereo unspecified)	inactive	inactive	inactive	inactive	inactive	–
Cc1ncc([N+](=O)[O-])n1C	inactive	inactive	inactive	inactive	inactive	–
Cc1c(N)cccc1C(F)(F)F	inactive	inactive	inactive	inactive	inactive	–
C1N2CN3CN1CN(C2)C3	inactive	inactive	inactive	inactive	inactive	–

SMILES	Potency [1]	Potency [2]	outcome [3]	outcome [4]	Potency [5]	Potency [6]
CC(=O)N(CC(O)CO)c1c(I)c(C(=O)NCCO)c(I)c(C(=O)NCC(O)CO)c1I (stereo unspecified)	inactive	inactive	inactive	inactive	inactive	–
C/C(=C(/OCCOc1ccc(Cl)cc1)c1ccc(Cl)cc1Cl)n1ccnc1	inactive	inactive	inactive	inactive	inactive	–
CC(=O)c1cc2ccccc2s1	inactive	inactive	inactive	inactive	inactive	–
Cc1ccc(C(C)OC(=O)C2(C)CCC(C(=O)O)C2(C)C)cc1 (stereo unspecified)	inactive	inactive	inactive	inactive	inactive	–
CCOC(=O)Oc1ccc(CCNC(=O)[C@H](CCSC)NC(C)=O)cc1OC(=O)OCC	inactive	inactive	inactive	inactive	inactive	–
COC(=O)c1cc(Cl)ccc1OC	inactive	inactive	inactive	inactive	inactive	–
CCOC(=O)N1CCC(Nc2ccc(Cl)cc2N)CC1	inactive	inactive	inactive	inactive	inactive	–
CCC(CN)=C(c1ccccc1)c1ccccc1	inactive	inactive	inactive	inactive	inactive	–
CCOC(=O)NNc1ccc(N(CC)CC(C)O)nn1 (stereo unspecified)	inactive	inactive	inactive	inactive	inactive	–
Nc1nc2ccccc2n1Cc1ccc(F)cc1	inactive	inactive	inactive	inactive	inactive	–
CN1Cc2cc(C(=O)N3CCC(C4CCNCC4)CC3)ccc2N[C@@H](CC(=O)O)C1=O	inactive	inactive	inactive	inactive	inactive	–
CC(NC(CCc1ccccc1)C(=O)O)C(=O)N1C(=O)N(C)CC1C(=O)O (stereo unspecified)	inactive	inactive	inactive	inactive	inactive	–
C1=CC2C3C=CC(C3)C2C1 (stereo unspecified)	inactive	inactive	inactive	inactive	inactive	–
NC(=O)COCCN1CCN(C(c2ccccc2)c2ccc(Cl)cc2)CC1 (stereo unspecified)	inactive	inactive	inactive	inactive	inactive	–
CC(C)OC(=O)c1cc2c(OCC(O)CNC(C)(C)C)cccc2[nH]1 (stereo unspecified)	inactive	inactive	inactive	inactive	inactive	–
Cc1ccc(O)cc1	inactive	inactive	inactive	inactive	inactive	–

From PubChem BioAssay (NCATS)
